Counter-ions that a name gives are not always drawn. ± gives the standard deviation of the averaged measurements. Whole data set: some 1,700 compounds, median “cell number in HSV-1-infected wells relative to infected DMSO wells (H2B-RFP signal)” near 100, cut for the highest 2% near 140. The list comes from a sample in which the highest values are over-represented; it also holds similar structures and randomly drawn compounds.
Test system: A549 infected with HSV-1
Experiment: cell number in HSV-1-infected wells relative to infected DMSO wells (H2B-RFP signal); higher = more surviving cells (uninfected or antiviral-protected wells give about 200%; low = toxicity)
Conditions: 10 µM; 48 h; MOI: 0.1
Procedure: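 Selleck FDA-approved library (L1300) screened in duplicate at 10 µM on A549 H2B-mRuby cells in 384-well plates, infected with HSV-1 strain 17 YFP-ICP4 at MOI 0.1 one hour before drug addition. Imaged after 2 days at 37°C. Cell growth (H2B-RFP) and infection (ICP4-YFP) are expressed as % of DMSO-treated wells. Hits: growth >90% and infection <20% of DMSO.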

SMILES | cell number in HSV-1-infected wells [%]
Nc1cc(C(Cl)=C(Cl)Cl)c(S(N)(=O)=O)cc1S(N)(=O)=O [Clorsulon] | 114 ± 7.9
CCc1c(C)[nH]c2c1C(=O)C(CN1CCOCC1)CC2 (stereo unspecified) [Molindone hydrochloride] | 93 ± 20
CO/N=C(\C(=O)N[C@@H]1C(=O)N2C(C(=O)O)=CCS[C@H]12)c1csc(N)n1 [Ceftizoxime] | 136 ± 15
COc1ccccc1OCC(O)COC(N)=O (stereo unspecified) [Methocarbamol] | 115 ± 1.9
Cl.NCCCC[C@H](N)C(=O)O [L-Lysine hydrochloride] | 123.8 ± 0.98
CC(=O)O[C@]1(C(C)=O)CC[C@H]2[C@@H]3C=C(C)C4=CC(=O)CC[C@]4(C)[C@H]3CC[C@@]21C [Megestrol Acetate] | 112 ± 9.4
CC(=O)O[C@]1(C(C)=O)CC[C@H]2[C@@H]3C=C(Cl)C4=CC(=O)CC[C@]4(C)[C@H]3CC[C@@]21C [Chlormadinone acetate] | 148 ± 5.6
CC(=O)O[C@]1(C(C)=O)CC[C@H]2[C@@H]3C=C(Cl)C4=CC(=O)[C@@H]5C[C@@H]5[C@]4(C)[C@H]3CC[C@@]21C [Cyproterone Acetate] | 118 ± 11
CN1CCN(c2ccc(C(=O)Nc3n[nH]c4ccc(Cc5cc(F)cc(F)c5)cc34)c(NC3CCOCC3)c2)CC1 [Entrectinib (RXDX-101)] | 18 ± 8.2
CCC/N=C1\S/C(=C\c2ccc(OC[C@H](O)CO)c(Cl)c2)C(=O)N1c1ccccc1C [Ponesimod] | 17.2 ± 12
CC(OC(=O)OC1CCCCC1)OC(=O)C1=C(CSc2nnnn2CCN(C)C)CS[C@@H]2[C@H](NC(=O)Cc3csc(N)n3)C(=O)N12 (stereo partly specified) [Cefotiam Hexetil Hydrochloride] | 76.7 ± 3.4
CC(C)(CO)[C@@H](O)C(=O)NCCCO [D panthenol] | 121 ± 46
COc1c(N2C[C@@H]3CCCN[C@@H]3C2)c(F)cc2c(=O)c(C(=O)O)cn(C3CC3)c12 [Moxifloxacin] | 145 ± 32
COc1c(N2CCNC(C)C2)c(F)cc2c(=O)c(C(=O)O)cn(C3CC3)c12 (stereo unspecified) [Gatifloxacin] | 108 ± 17
CNC1CCCN(c2c(F)cc3c(=O)c(C(=O)O)cn(C4CC4)c3c2OC)C1 (stereo unspecified) [Balofloxacin] | 117 ± 1.2
COc1c(N2C[C@@H]3CCCN[C@@H]3C2)c(F)cc2c(=O)c(C(=O)O)cn(C3CC3)c12 [Moxifloxacin HCl] | 87.9 ± 22
CCCN1CCCC[C@H]1C(=O)Nc1c(C)cccc1C [Ropivacaine] | 115 ± 7.2
CCCN1CCCC[C@H]1C(=O)Nc1c(C)cccc1C [Ropivacaine HCl] | 87.6 ± 6.9
[Cl][Mn][Cl] [Manganese chloride] | 109 ± 4.5
CCOc1ccc(Cc2cc([C@@H]3O[C@H](SC)[C@@H](O)[C@H](O)[C@H]3O)ccc2Cl)cc1 [Sotagliflozin (LX4211)] | 61.71 ± 0.063
COc1cc2c(cc1OC)[C@H]1C[C@@H](OC(=O)[C@@H](N)C(C)C)[C@H](CC(C)C)CN1CC2 [Valbenazine tosylate] | 134 ± 41
CCN1CCN(c2cc3c(cc2F)c(=O)c(C(=O)O)cn3C2CC2)CC1 [Enrofloxacin] | 147 ± 8.9
CCn1cc(C(=O)O)c(=O)c2cc(F)c(N3CCNCC3)cc21 [Norfloxacin] | 97.4 ± 27
CN1C[C@@H]2C[C@H]1CN2c1cc2c(cc1F)c(=O)c(C(=O)O)cn2C1CC1 [Danofloxacin Mesylate] | 110.8 ± 1.1

SMILES | cell number in HSV-1-infected wells [%]
CN1CCN(c2cc3c(cc2F)c(=O)c(C(=O)O)cn3-c2ccc(F)cc2)CC1 [Difloxacin HCl] | 129 ± 16
O=C(O)c1cn(-c2ccc(F)cc2)c2cc(N3CCNCC3)c(F)cc2c1=O [Sarafloxacin HCl] | 151 ± 7.2
O=C(O)c1cn(C2CC2)c2cc(N3CCNCC3)c(F)cc2c1=O [Ciprofloxacin hydrochloride hydrate] | 139 ± 2.3
NC(=O)c1cccc2cn(-c3ccc([C@@H]4CCCNC4)cc3)nc12 [Niraparib (MK-4827) tosylate] | 71.7 ± 13
NC(=O)c1cccc2cn(-c3ccc([C@@H]4CCCNC4)cc3)nc12 [Niraparib (MK-4827)] | 71.2 ± 3.2
C[C@H](CCC(=O)O)[C@H]1CC[C@H]2[C@@H]3CC[C@@H]4C[C@H](O)CC[C@]4(C)[C@H]3C[C@H](O)[C@]12C [Deoxycholic acid] | 109 ± 44
COCC[n+]1c2c(n(Cc3cnccn3)c1C)C(=O)c1ccccc1C2=O [YM155 (Sepantronium Bromide)] | 9.16 ± 6
CCN1CC(CCN2CCOCC2)C(c2ccccc2)(c2ccccc2)C1=O (stereo unspecified) [Doxapram] | 96.5 ± 8.2
CCN1CC(CCN2CCOCC2)C(c2ccccc2)(c2ccccc2)C1=O (stereo unspecified) [Doxapram HCl] | 91.29 ± 0.3
CC(C)N(CCCCOCC(=O)NS(C)(=O)=O)c1cnc(-c2ccccc2)c(-c2ccccc2)n1 [Selexipag] | 80.8 ± 1.5
CN(C/C=C/C#CC(C)(C)C)Cc1cccc2ccccc12 [Terbinafine HCl] | 101 ± 9
CN(C/C=C/C#CC(C)(C)C)Cc1cccc2ccccc12 [Terbinafine] | 99.9 ± 40
OC[C@H]1O[C@H](O[C@H]2[C@H](O)[C@@H](O)C(O)O[C@@H]2CO)[C@H](O)[C@@H](O)[C@@H]1O (mixture of isomers) [Maltose] | 117 ± 4.3
Cc1c(-c2cnccn2)ssc1=S [Oltipraz] | 100 ± 4
C[C@@H](c1nc(-c2ccc(C#N)cc2)cs1)[C@](O)(Cn1cncn1)c1cc(F)ccc1F [Isavuconazole] | 99.7 ± 21
CC(C)OC(=O)[C@H](C)N[P@](=O)(CO[C@H](C)Cn1cnc2c(N)ncnc21)Oc1ccccc1 [Tenofovir Alafenamide (GS-7340)] | 189.3 ± 1.6
CC(C)(C)C(=O)OCOP(=O)(COCCn1cnc2c(N)ncnc21)OCOC(=O)C(C)(C)C [Adefovir Dipivoxil] | 64.6 ± 8.8
C[C@H](Cn1cnc2c(N)ncnc21)OCP(=O)(O)O [Tenofovir] | 79.9 ± 13
CC(C)OC(=O)OCOP(=O)(CO[C@H](C)Cn1cnc2c(N)ncnc21)OCOC(=O)OC(C)C [Tenofovir Disoproxil Fumarate] | 147.7 ± 0.7
CC(C)OC(=O)[C@H](C)N[P@](=O)(OC[C@H]1O[C@@H](n2ccc(=O)[nH]c2=O)[C@](C)(F)[C@@H]1O)Oc1ccccc1 [Sofosbuvir (PSI-7977, GS-7977)] | 73.7 ± 21
O=c1oc2c(O)c(O)cc3c(=O)oc4c(O)c(O)cc1c4c23 [Ellagic acid] | 106 ± 2.3
N=C1CCCN1Cc1[nH]c(=O)[nH]c(=O)c1Cl [Tipiracil hydrochloride] | 107 ± 1.8
COC(=O)N[C@@H](C)CNc1nccc(-c2cn(C(C)C)nc2-c2cc(Cl)cc(NS(C)(=O)=O)c2F)n1 [Encorafenib (LGX818)] | 124 ± 6.5
CNCC[C@H](Oc1cccc2ccccc12)c1cccs1 [Duloxetine] | 121.44 ± 0.086

SMILES | cell number in HSV-1-infected wells [%]
CNCC[C@H](Oc1cccc2ccccc12)c1cccs1 [Duloxetine HCl] | 92.1 ± 10
CNC(=O)c1ccc(Nc2ncc(C(F)(F)F)c(NCc3nccnc3N(C)S(C)(=O)=O)n2)cc1 | 27.6 ± 6.6
CC(C)(Oc1ccc(C(=O)c2ccc(Cl)cc2)cc1)C(=O)O [Fenofibric acid] | 75.9 ± 3.5
CC(C)(Oc1ccc(CCNC(=O)c2ccc(Cl)cc2)cc1)C(=O)O [Bezafibrate] | 147 ± 48
CC(C)(Oc1ccc(Cl)cc1)C(=O)O [Clofibric Acid] | 82.4 ± 11
CC1(C)S[C@@H]2[C@H](NC(=O)COc3ccccc3)C(=O)N2[C@H]1C(=O)O [Penicillin V potassium salt] | 86.4 ± 5.6
Cc1cc(C)cc(OCC2CNC(=O)O2)c1 (stereo unspecified) [Metaxalone] | 132 ± 16
Nc1nc2[nH]cc(CCc3ccc(C(=O)N[C@@H](CCC(=O)O)C(=O)O)cc3)c2c(=O)[nH]1 [Pemetrexed] | 59.2 ± 18
Nc1nc2[nH]cc(CCc3ccc(C(=O)N[C@@H](CCC(=O)O)C(=O)O)cc3)c2c(=O)[nH]1 [Pemetrexed Disodium Hydrate] | 67 ± 22
CC(=O)SCC(Cc1ccccc1)C(=O)NCC(=O)OCc1ccccc1 (stereo unspecified) [Racecadotril] | 96.3 ± 17
Cc1cc2c(cc1S(N)(=O)=O)S(=O)(=O)CCC2 [Meticrane] | 83.96 ± 0.47
CS(=O)(=O)c1cccc(C[C@H](NC(=O)c2c(Cl)cc3c(c2Cl)CCN(C(=O)c2ccc4ccoc4c2)C3)C(=O)O)c1 [Lifitegrast] | 104 ± 15
Cn1ncc(Cl)c1-c1cc(C(=O)N[C@H](CN)Cc2ccc(F)c(F)c2)oc1Cl | 69.8 ± 17
COc1cc2nccc(Oc3ccc(NC(=O)C4(C(=O)Nc5ccc(F)cc5)CC4)cc3)c2cc1OC [Cabozantinib malate (XL184)] | 90.5 ± 47
COc1cc2nccc(Oc3ccc(NC(=O)Nc4cc(C)on4)c(Cl)c3)c2cc1OC [Tivozanib (AV-951)] | 117 ± 40
COc1cc2nccc(Oc3ccc(NC(=O)C4(C(=O)Nc5ccc(F)cc5)CC4)cc3)c2cc1OC | 72.2 ± 7.6
COc1cc2nccc(Oc3ccc(NC(=O)NC4CC4)c(Cl)c3)c2cc1C(N)=O [lenvatinib Mesylate] | 144 ± 32
COc1cc2nccc(Oc3ccc(NC(=O)NC4CC4)c(Cl)c3)c2cc1C(N)=O [Lenvatinib (E7080)] | 104 ± 6
Cc1nccn1CC1CCc2c(c3ccccc3n2C)C1=O (stereo unspecified) [Ondansetron HCl] | 74.7 ± 25
Cc1nccn1CC1CCc2c(c3ccccc3n2C)C1=O (stereo unspecified) [Ondansetron Hydrochloride Dihydrate] | 76 ± 13
CN(C)CCC=C1c2ccccc2COc2ccccc21 [Doxepin HCl] | 104 ± 11
Cc1[nH]cnc1CN1CCc2c(c3ccccc3n2C)C1=O [Alosetron Hydrochloride] | 112 ± 6.3
COC(=O)C1=C(C)NC(C)=C(C(=O)OC(C)C)C1c1cccc2nonc12 (stereo unspecified) [Isradipine] | 97.7 ± 3.5
